Assay results from PubChem BioAssay (NCI).
Where “and” joins values, the source holds several entries; their conditions need not be identical. Equal entries are not always repeated. The panel holds about 83,000 compounds, 20% with a hit somewhere; the sample as a whole holds those more often.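 A percent growth of 40 corresponds to 60% growth inhibition; 0 means no net growth; -100 means all cells died. Active threshold: below 10.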 Calls of active or inactive are those of the source.

Tests used:
Test in all cases: NCI-60 one-dose screen, 48 h (100 = growth as untreated, 0 = no growth, -100 = all killed)
[1] = test system: HCT-15 colon
[2] = test system: HT29 colon
[3] = test system: SNB-75 CNS
[4] = test system: SNB-19 CNS
[5] = test system: U251 CNS
[6] = test system: PC-3 prostate
[7] = test system: SK-MEL-5 melanoma
[8] = test system: UACC-62 melanoma
[9] = test system: LOX IMVI melanoma
[10] = test system: SK-MEL-28 melanoma

Measured: growth

Cc1ccc(-c2cc(C(=O)N=Nc3c(O)[nH]c4ccc(F)cc34)c3ccccc3n2)cc1
inactive: [2]; 10 µM unless noted 36.3% | [3]; 10 µM unless noted 56.7% | [4]; 10 µM unless noted 41.9% | [6]; 10 µM unless noted 77.6% | [7]; 10 µM unless noted 59.2% | [8]; 10 µM unless noted 59.9%
active: [1]; 10 µM unless noted 7.85% | [5]; 10 µM unless noted -30.9% | [9]; 10 µM unless noted 1.93%

C=CCSc1nnc(-c2c(C)nc3sccn23)o1
inactive: [1]; 10 µM unless noted 92.7% | [2]; 10 µM unless noted 96.1% | [3]; 10 µM unless noted 69.1% | [4]; 10 µM unless noted 82.7% | [5]; 10 µM unless noted 88% | [6]; 10 µM unless noted 88.9% | [7]; 10 µM unless noted 95.5% | [8]; 10 µM unless noted 74.4% | [9]; 10 µM unless noted 95.5%

N/C(=N\c1nc2ccccc2s1)NC(=O)Nc1ccccc1F
inactive: [1]; 10 µM unless noted 25.7% | [4]; 10 µM unless noted 28.9% | [5]; 10 µM unless noted 11.2% | [6]; 10 µM unless noted 33.3% | [8]; 10 µM unless noted 25.3% | [9]; 10 µM unless noted 27%
active: [2]; 10 µM unless noted 5.46% | [3]; 10 µM unless noted -0.749% | [7]; 10 µM unless noted -0.0152%

CC/C(=C(\c1ccc(O)cc1)c1ccc(OCCN(C)C(=O)COCCNC(=O)Cc2ccc3c(c2)CN([C@@H]2CCC(=O)NC2=O)C3=O)cc1)c1ccccc1
inactive: [1]; 1 µM 110% | [1]; 10 µM 99.5% | [2]; 1 µM 110% | [2]; 10 µM 80.1% | [3]; 1 µM 44.9% | [4]; 1 µM 64.8% | [4]; 10 µM 49.8% | [5]; 1 µM 97.4% | [5]; 10 µM 80% | [7]; 1 µM 83.7% | [7]; 10 µM 31.8% | [8]; 1 µM 93.4% | [8]; 10 µM 77.8% | [9]; 1 µM 101% | [9]; 10 µM 90.4% | [10]; 1 µM 90.4% | [10]; 10 µM 57%
active: [3]; 10 µM 4.63%

COc1c(B(O)O)cc(F)cc1-c1nc2c(F)cc3[nH]ncc3c2c2c1CCCC2
active: [1]; 10 µM unless noted 4.25% | [3]; 10 µM unless noted -78.1% | [4]; 10 µM unless noted 7.54% | [7]; 10 µM unless noted 7.04% | [8]; 10 µM unless noted -7% | [9]; 10 µM unless noted -16.6%
inactive: [2]; 10 µM unless noted 21.1% | [5]; 10 µM unless noted 10.8% | [6]; 10 µM unless noted 12.8%

COc1ccccc1Nc1nnc(-c2c[nH]c3ccccc23)o1
inactive: [1]; 10 µM unless noted 11.5% | [3]; 10 µM unless noted 44% | [4]; 10 µM unless noted 43.4% | [6]; 10 µM unless noted 16.4% | [8]; 10 µM unless noted 22.9%
active: [2]; 10 µM unless noted 7.44% | [5]; 10 µM unless noted 4.61% | [7]; 10 µM unless noted -32.7% | [9]; 10 µM unless noted 7.77%

COc1ccc(NC(=O)Nc2nc3ccc([N+](=O)[O-])cc3s2)cc1
active: [1]; 10 µM unless noted 9.87% | [5]; 10 µM unless noted 0.863% | [7]; 10 µM unless noted -70.7%
inactive: [2]; 10 µM unless noted 58.1% | [3]; 10 µM unless noted 62.3% | [4]; 10 µM unless noted 14.6% | [6]; 10 µM unless noted 10.5% | [8]; 10 µM unless noted 36.2% | [9]; 10 µM unless noted 33.8%

CC/C(=C(\c1ccc(O)cc1)c1ccc(OCCNC)cc1)c1ccccc1
inactive: [1]; 1 µM 107% | [1]; 10 µM 69.8% | [3]; 1 µM 110% | [3]; 10 µM 62.7% | [4]; 1 µM 94.6% | [4]; 10 µM 98.6% | [5]; 1 µM 98.6% | [5]; 10 µM 57.4% | [6]; 1 µM 101% | [6]; 10 µM 83% | [7]; 1 µM 97.1% | [7]; 10 µM 89.2% | [8]; 1 µM 91.6% | [8]; 10 µM 101% | [9]; 1 µM 86.9% | [9]; 10 µM 83.1% | [10]; 1 µM 98.5% | [10]; 10 µM 93.3%

O=C1CCC(N2C(=O)c3cccc(NCCOCCOCCOCCC(=O)NCCCC(=O)NC(c4ccc5c(c4)OCO5)c4cc(Cl)c5cccnc5c4O)c3C2=O)C(=O)C1 (stereo not drawn)
active: [8]; 10 µM unless noted 0.155% | [9]; 10 µM unless noted -37.6%
inactive: [1]; 10 µM unless noted 88.8% | [2]; 10 µM unless noted 28.5% | [3]; 10 µM unless noted 62.7% | [4]; 10 µM unless noted 28.5% | [5]; 10 µM unless noted 27.2% | [6]; 10 µM unless noted 32.5% | [7]; 10 µM unless noted 43.6%

O=C(Cc1c(-c2ccccc2[N+](=O)[O-])n(-c2ncnc3c2c(-c2ccccc2)c(-c2ccccc2)n3Cc2ccccc2)[nH]c1=O)c1ccc(Cl)c(Cl)c1
inactive: [1]; 10 µM unless noted 46.9% | [2]; 10 µM unless noted 18.4% | [3]; 10 µM unless noted 14% | [4]; 10 µM unless noted 16.8% | [5]; 10 µM unless noted 28.1% | [9]; 10 µM unless noted 14.9%
active: [6]; 10 µM unless noted 8.7% | [7]; 10 µM unless noted -45.3% | [8]; 10 µM unless noted -9.59%

CC/C(=C(/c1ccc(O)cc1)c1ccc(OCCN(C)C(=O)CCOCCNC(=O)Cc2ccc3c(c2)CN([C@@H]2CCC(=O)NC2=O)C3=O)cc1)c1ccccc1
inactive: [1]; 1 µM 108% | [1]; 10 µM 100% | [2]; 1 µM 103% | [2]; 10 µM 91.3% | [3]; 1 µM 57% | [3]; 10 µM 27.8% | [4]; 1 µM 75.9% | [4]; 10 µM 62.1% | [5]; 1 µM 96.2% | [5]; 10 µM 92.6% | [7]; 1 µM 97% | [7]; 10 µM 71.5% | [8]; 1 µM 96.9% | [8]; 10 µM 85.5% | [9]; 1 µM 99.2% | [9]; 10 µM 93.6% | [10]; 1 µM 101% | [10]; 10 µM 80.2%

COC(=O)c1cc(C(=O)CBr)n2c1ccc1c3ccccc3ccc12
inactive: [1]; 10 µM unless noted 39.3% | [2]; 10 µM unless noted 44.6% | [3]; 10 µM unless noted 90.2% | [4]; 10 µM unless noted 55.5% | [5]; 10 µM unless noted 39.4% | [6]; 10 µM unless noted 53.1% | [7]; 10 µM unless noted 53.4% | [8]; 10 µM unless noted 51.2% | [9]; 10 µM unless noted 31.9%

COC(=O)c1c(C(=O)OC)c2ccc3c4ccccc4ccc3n2c1C(=O)C(C)Br (stereo not drawn)
inactive: [2]; 10 µM unless noted 24% | [3]; 10 µM unless noted 94.3% | [4]; 10 µM unless noted 52.1% | [5]; 10 µM unless noted 23.9% | [6]; 10 µM unless noted 47.1% | [7]; 10 µM unless noted 24.4% | [8]; 10 µM unless noted 33.5%
active: [1]; 10 µM unless noted 9.95% | [9]; 10 µM unless noted -5.75%

COc1cc(C=O)ccc1Oc1nc(Nc2ccc(F)cc2)nc(N(C)C)n1
inactive: [1]; 10 µM unless noted 88.4% and 18.6% | [2]; 10 µM unless noted 105% and 69.2% | [3]; 10 µM unless noted 47.7% and 58.3% | [4]; 10 µM unless noted 87.6% and 68.2% | [5]; 10 µM unless noted 85% and 36.5% | [6]; 10 µM unless noted 90.3% and 61.7% | [7]; 10 µM unless noted 32.3% and 76.3% | [8]; 10 µM unless noted 63% and 85.7% | [9]; 10 µM unless noted 54.3%

COc1ccc(NC(=O)Cn2c(/C=C/c3cccc(OC)c3)nc3ccccc3c2=O)cc1
active: [3]; 10 µM unless noted -34.5% | [5]; 10 µM unless noted -26.5%
inactive: [1]; 10 µM unless noted 70.9% | [2]; 10 µM unless noted 51.8% | [4]; 10 µM unless noted 56.4% | [6]; 10 µM unless noted 73.9% | [7]; 10 µM unless noted 92.7% | [8]; 10 µM unless noted 57.8% | [9]; 10 µM unless noted 22.4%

N#CC1=C(c2cccs2)Nc2c(c(-c3ccccc3)nn2-c2ccccc2)C12C(=O)Nc1ccc(Cl)cc12 (stereo not drawn)
inactive: [1]; 10 µM unless noted 10.5% | [2]; 10 µM unless noted 14.4% | [3]; 10 µM unless noted 36.9% | [4]; 10 µM unless noted 13.4% | [5]; 10 µM unless noted 16.2% | [6]; 10 µM unless noted 12.8% | [7]; 10 µM unless noted 25.1% | [8]; 10 µM unless noted 15.4% | [9]; 10 µM unless noted 25.8%

O=C(CSc1nc2c(c(=O)[nH]1)CCCC2)Nc1ccccc1C(=O)O
inactive: [1]; 10 µM unless noted 98.3% | [2]; 10 µM unless noted 105% | [3]; 10 µM unless noted 125% | [4]; 10 µM unless noted 99.7% | [5]; 10 µM unless noted 103% | [6]; 10 µM unless noted 106% | [7]; 10 µM unless noted 99.3% | [8]; 10 µM unless noted 96.1% | [9]; 10 µM unless noted 101%

COc1nc(N)ncc1-c1ccc2ncnc(N3CCc4cc(F)c(Cl)cc43)c2c1
active: [3]; 10 µM unless noted -52.7% | [4]; 10 µM unless noted 1.32% | [5]; 10 µM unless noted -44.9%
inactive: [1]; 10 µM unless noted 23.7% | [2]; 10 µM unless noted 36.7% | [6]; 10 µM unless noted 66.3% | [7]; 10 µM unless noted 57.5% | [8]; 10 µM unless noted 50% | [9]; 10 µM unless noted 14.5%

N#CC1=C(c2ccco2)Nc2c(c(-c3ccccc3)nn2-c2ccccc2)C12C(=O)Nc1ccc(Cl)cc12 (stereo not drawn)
active: [3]; 10 µM unless noted -56.4% | [4]; 10 µM unless noted 3.22% | [5]; 10 µM unless noted -21.7% | [6]; 10 µM unless noted -41% | [9]; 10 µM unless noted 2.55%
inactive: [1]; 10 µM unless noted 30.4% | [2]; 10 µM unless noted 41.9% | [7]; 10 µM unless noted 50.4% | [8]; 10 µM unless noted 37.4%

COc1cc(/C=C/C(=O)c2cnn(-c3cc(=O)[nH]c4ccc(C)cc34)c2C)cc(OC)c1OC
active: [1]; 10 µM unless noted -38.7% | [2]; 10 µM unless noted -67.3% | [5]; 10 µM unless noted -85% | [6]; 10 µM unless noted 5.99% | [7]; 10 µM unless noted -95.2% | [8]; 10 µM unless noted -71.9% | [9]; 10 µM unless noted -92%
inactive: [3]; 10 µM unless noted 45.1% | [4]; 10 µM unless noted 18.7%

COc1cc(C=O)ccc1OC(=O)c1cc(-c2ccc(C)cc2)n(-c2ccc(S(C)(=O)=O)cc2)n1
inactive: [1]; 10 µM unless noted 96.7% | [2]; 10 µM unless noted 113% | [3]; 10 µM unless noted 104% | [4]; 10 µM unless noted 90.3% | [5]; 10 µM unless noted 100% | [6]; 10 µM unless noted 100% | [7]; 10 µM unless noted 100% | [8]; 10 µM unless noted 91.4% | [9]; 10 µM unless noted 98.8%

FC(F)(F)CN1CCN(CCn2c(C(F)(F)F)cc3c(Cl)ncnc32)CC1
active: [1]; 10 µM unless noted -56.7% | [3]; 10 µM unless noted -32.1% | [4]; 10 µM unless noted -87.5% | [5]; 10 µM unless noted -12.6% | [7]; 10 µM unless noted 9.63% | [9]; 10 µM unless noted -96.7%
inactive: [2]; 10 µM unless noted 12.5% | [6]; 10 µM unless noted 18.2% | [8]; 10 µM unless noted 28.4%

O=C(CSc1nnc(-c2ccc(-c3nc4ccccc4[nH]3)cc2)o1)Nc1ccc(Br)cc1
active: [4]; 10 µM unless noted -46.2% | [5]; 10 µM unless noted -81.6% | [9]; 10 µM unless noted -85.5%
inactive: [1]; 10 µM unless noted 17.5% | [2]; 10 µM unless noted 22.6% | [3]; 10 µM unless noted 63.3% | [6]; 10 µM unless noted 12.4% | [7]; 10 µM unless noted 21.6% | [8]; 10 µM unless noted 30.5%

Cc1ccc(S(=O)(=O)Nc2ccc(-c3ccc4c(c3)NC(=O)/C4=C\c3ccc[nH]3)cc2)cc1
inactive: [1]; 10 µM unless noted 68.7% | [2]; 10 µM unless noted 78.5% | [3]; 10 µM unless noted 96.1% | [4]; 10 µM unless noted 95.1% | [5]; 10 µM unless noted 77.3% | [6]; 10 µM unless noted 80.1% | [7]; 10 µM unless noted 99.1% | [8]; 10 µM unless noted 89.8% | [9]; 10 µM unless noted 91.7%
